# Test results as given in PubChem BioAssay AID504834 (National Center for Advancing Translational Sciences (NCATS), 2011).
# About 22,000 (6.9%) of roughly 320,000 compounds were called active. Roughly 27% stayed inconclusive and do not appear here. The call rests on the fitted dose curve; in most records, active means well fitted inhibition curve with a large enough effect; inconclusive means small, poorly fitted or top-dose-only effect, or another doubt; inactive means no such curve, though single readings can be large or run the other way. The entries come from a sample that favours actives as a whole. A call without a number means that no potency is given here.
# Assay: Primary qHTS for delayed death inhibitors of the malarial parasite plastid, 96 hour incubation
# Details: P. falciparum luciferase reporter growth; series mostly up to 28.7 µM
# Outline: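 Two parasite generations (96 h, 37 C, 5% CO2) of compound exposure in infected erythrocytes (0.05% parasitemia, 2% hematocrit). Luciferase-reporter P. falciparum; decreased luminescence indicates inhibited growth, aimed at apicoplast-acting delayed death.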
# Potency means the concentration at half of the fitted maximal effect.
row,Compound,Potency
1,Clc1cccc(CN2COc3c(cc(Cl)c4cccnc34)C2)c1,0.329 µM (active)
2,Nc1nnn(CC(=O)N/N=C/c2ccc(O)cc2)n1,inactive
3,CCOC(=O)c1c(C)oc2ccc(OCC(=O)N(CC)CC)cc12,inactive
4,CCCCC(NS(=O)(=O)c1ccc(C)cc1)C(=O)Oc1ccc2c3c(c(=O)oc2c1)CCC3 (stereo not drawn),inactive
5,Cc1ccc(C(=O)NCCc2nnc(SCC(=O)Nc3cccc(C(=O)O)c3)n2C)cc1,inactive
6,CCOc1ccccc1NC(=O)Cn1ncc2ccc([N+](=O)[O-])cc21,inactive
7,COc1ccc(CN(C)C(=O)c2cc(-c3ccc(C)cc3C)nc3ccccc23)c(OC)c1OC,13.1 µM (active)
8,CCOc1cc(C2/C(=C(/O)c3ccc(S(=O)(=O)N4CCCCC4)cc3)C(=O)C(=O)N2CCOC)ccc1O (stereo not drawn),inactive
9,CC(C)(C)NC(=O)NC(=O)COC(=O)C1c2ccccc2Oc2ccccc21,inactive
10,Cc1noc(C)c1C(=O)OCC(=O)N1CCN(S(=O)(=O)c2ccc3ccccc3c2)CC1,inactive
11,CCN(CC)S(=O)(=O)c1ccc(NC(=O)c2cnc(C)cn2)cc1,inactive
12,FC(F)(F)C1CCCN(c2nsc3ccccc23)C1 (stereo not drawn),inactive
13,Cc1nn(CC(=O)NC2CCCCC2)c(=O)c2cccn12,inactive
14,Cc1ccc(S(=O)(=O)n2nc(OC(=O)C(C)(C)C)cc2N)cc1,inactive
15,CN(C)CCCNC(=S)N1CCN(c2nc(-c3ccccc3)cs2)CC1,inactive
16,O=C(c1ccco1)N1CCN=C1SCc1cccc(Cl)c1,10.4 µM (active)
17,COc1ccc2[nH]c(C(=O)N3CCN(C)CC3)c(C)c2c1,inactive
18,CCN(CC)c1ccc(NC(=O)CN2C(=O)NC3(CCc4ccccc43)C2=O)cc1 (stereo not drawn),inactive
19,COc1ccc(NC(=O)/C(Cl)=C(/Cl)S(=O)Cc2ccc(C)cc2)cn1 (stereo not drawn),inactive
20,COc1ccc([C@H]2CC(=O)C=C(c3ccc(C)cc3)C2)cc1,inactive
21,CC1CCN(c2ccc([N+](=O)[O-])c(SCCO)c2)CC1,inactive
22,COC(=O)c1ccc(S(=O)(=O)N(CCO)Cc2ccccc2)n1C,inactive
23,O=C(C1CC1)N1CCN=C1SCc1ccc(Cl)cc1,inactive
24,C=C1c2c(Cl)ccc(O)c2C(O)=C2C(=O)[C@]3(O)C(O)=C(C(N)=O)C(=O)[C@@H](N(C)C)[C@@H]3[C@@H](O)C12 (stereo partly drawn),0.738 µM (active)
25,COc1ccc2cc(C3=CC(=O)C[C@H](c4ccc5c(c4)OCO5)C3)ccc2c1,inactive
26,Oc1ccccc1CN1CCN(C(c2ccccc2)c2ccccc2)CC1,0.828 µM (active)

row,Compound,Potency
1,CC1(C)CC(=O)c2ccc(O)cc2O1,inactive
2,CC(NC(=O)c1ccco1)c1ccc2c(c1)OCO2 (stereo not drawn),inactive
3,CC(=O)NCCC(=O)Nc1nc(-c2ccc3c(c2)OCCO3)cs1,inactive
4,CCOc1ccc2nc(N(CCN(C)C)C(=O)c3ccc4ccccc4c3)sc2c1,inactive
5,COc1cc(OC)c(C(=O)OCC(=O)N2CC(=O)Nc3ccccc32)cc1OC,inactive
6,COc1ccc2oc(=N)c(C(=O)Nc3ccc(Br)cc3)cc2c1,inactive
7,Cc1cc(C)n2nc(C(=O)OCC(=O)N(CCC#N)c3ccc(F)cc3)nc2n1,inactive
8,CCOC(=O)C1(Cc2ccccc2C)CCCN(C(=O)CCc2c(C)noc2C)C1 (stereo not drawn),11.7 µM (active)
9,CC1CCN(C(=O)c2cccc(S(=O)(=O)N3CCCc4ccccc43)c2)CC1,inactive
10,COC(=O)c1ccc(NC(=O)c2cc(Cl)ccc2OC)cc1,inactive
11,CSc1n[nH]c(=S)n1N,inactive
12,Cc1ccc(S(=O)(=O)N2CCC(C)CC2)cc1C(=O)NCc1ccccn1,inactive
13,CN(C)[C@@H]1C(=O)C(C(N)=O)=C(O)[C@@]2(O)C(=O)C3=C(O)c4c(O)ccc(Cl)c4[C@@H](O)[C@H]3C[C@@H]12,0.37 µM (active)
14,CCCOP(=O)(c1ccc(N(C)C)cc1)C(O)c1cc(OC)c(OC)c(OC)c1 (stereo not drawn),10.4 µM (active)
15,C=CC(COCc1ccccc1)N(Cc1ccccc1)S(=O)(=O)c1ccccc1Br (stereo not drawn),9.28 µM (active)
16,Cc1cc(C)n2nc(C(=O)OCC(=O)N(C)CC(=O)Nc3ccc(F)cc3)nc2n1,inactive
17,CN(CC(=O)Nc1cccc(F)c1)C(=O)C1CC(=O)N(CCc2ccccc2)C1 (stereo not drawn),inactive
18,O=C(Nc1nnc(SCc2c(Cl)cccc2Cl)s1)c1cccc([N+](=O)[O-])c1,inactive
19,CNC(=O)CSc1nnnn1-c1ccc(C)cc1C,inactive
20,CCCCc1cc(=O)oc2c(C)c(OCC(=O)N3CCC(C(N)=O)CC3)ccc12,inactive
21,CCOC(=O)Nc1sc(C(=O)N(C)C)c(C)c1C(=O)OCC,inactive
22,NC(=O)c1ccc(-c2csnn2)cc1,inactive
23,CCN1C(=O)/C(=c2\s/c(=C3\Sc4ccccc4N3C)c(=O)n2C)N(C)C1=S,inactive
24,Cc1cccc2c1N(CC(=O)OC(C)C)C(=O)C2=O,inactive
25,O=C(CCNS(=O)(=O)c1ccc(Br)s1)NCc1ccccc1Cl,inactive
26,COc1ccccc1C(=O)Nc1ccc(OCc2nnc3c4ccccc4c(C)nn23)cc1,9.28 µM (active)

row,Compound,Potency
1,Cc1cccc(C(C)C)c1NC(=O)COC(=O)C1CC(=O)N(Cc2ccccc2)C1 (stereo not drawn),inactive
2,CCOc1ccc(S(=O)(=O)NCCCn2ccnc2)cc1NC(C)=O,13.1 µM (active)
3,O=C(Nc1cccc([N+](=O)[O-])c1)c1ccc2c(c1)OCO2,inactive
4,COc1cc(Cl)c(C)cc1NC(=O)CN1CCCCCC1,inactive
5,COc1ccccc1-c1c(C#N)c(N)nc2c1CCC2,inactive
6,COc1ccc(-c2cc(C(F)(F)F)nc(NCc3cccnc3)n2)cc1,13.1 µM (active)
7,CC(=O)C(C)n1cnc2scc(-c3ccc(C)cc3)c2c1=O (stereo not drawn),inactive
8,COC(=O)c1ccc(Nc2ncnc3sccc23)cc1,inactive
9,CSCCC(NS(=O)(=O)c1ccc2c(c1)oc(=O)n2C)C(=O)NCc1ccccc1 (stereo not drawn),inactive
10,COc1ccc(OC)c(/C(C)=N\NC(=O)c2cc3cc(Cl)ccc3n2C)c1,inactive
11,CN(CC(=O)Nc1ccc(F)c(F)c1F)C(=O)Cn1cnc2c1c(=O)n(C)c(=O)n2C,inactive
12,Nc1cc(OC(=O)c2ccccc2Br)nn1S(=O)(=O)c1ccccc1,inactive
13,Cc1c(CC(=O)NCCCCCC(=O)O)c(=O)oc2cc3occ(-c4ccccc4)c3cc12,inactive
14,O=C(Nc1nc2ccccc2s1)c1ccc2c(c1)OCO2,inactive
15,C=CCn1c(COc2ccccc2F)nnc1SCC(=O)N1CC(=O)Nc2ccccc21,8.28 µM (active)
16,CC(=O)c1c(C)n(-c2ccc(C)cc2)c2ccc(O)cc12,7.38 µM (active)
17,CN1/C(=c2/s/c(=C3/C(=O)N(c4ccccc4)NC3=Nc3ccccc3)n(C)c2=O)C(C)(C)c2ccccc21,11.7 µM (active)
18,Cc1cc2c(cc1C)N(Cc1ccccc1)C1=NCCCN12,7.38 µM (active)
19,CN=C1S/C(=C\c2ccc(Sc3ccc(Cl)cc3)o2)C(=O)N1C,inactive
20,CC(=O)Nc1ccc(NC(=O)CSc2ncnc3c2cnn3Cc2ccccc2)cc1,inactive
21,Cc1c(Cc2ccccc2)c(=O)oc2cc(OCC(N)=O)ccc12,inactive
22,CCCCn1c(N)c(N(CCOC)C(=O)c2cccc(S(=O)(=O)N3CCCCC3)c2)c(=O)[nH]c1=O,inactive
23,O=[N+]([O-])c1ccc(N2CCSCC2)cc1O,inactive
24,COc1cccc(NC(=O)CN(C)C(=O)CSCc2nc3scc(-c4cccs4)c3c(=O)[nH]2)c1,inactive
25,Cc1ccc(S(=O)(=O)N2CCC(C(=O)OCC(=O)N(C)c3ccccc3)CC2)cc1C,inactive
26,COc1ccc(OCCC(=O)c2ccc(OC)cc2)cc1,inactive

row,Compound,Potency
1,O=C(COc1ccc2c3c(c(=O)oc2c1)CCC3)NC1CCCCC1,inactive
2,COc1ccccc1NC(=O)C1=C(C)Nc2ncnn2C1c1ccc(C)o1 (stereo not drawn),inactive
3,CCc1ccc(NC(=O)NC(C)c2ccc3c(c2)OCO3)cc1 (stereo not drawn),inactive
4,CCC(C)N1C(=O)S/C(=C/c2ccc(Sc3nc4ccccc4[nH]3)o2)C1=O (stereo not drawn),1.65 µM (active)
5,COCCn1c(SCC(=O)Nc2cc(OC)ccc2OC)nc2c(c1=O)SC(C)C2 (stereo not drawn),inactive
6,COc1ccc(S(=O)(=O)N2CCCC(C(=O)NCCCn3ccnc3)C2)cc1OC (stereo not drawn),inactive
7,O=C(Nc1ccc2c(c1)OCCO2)C(c1ccc(F)cc1)N1CCCCC1 (stereo not drawn),8.28 µM (active)
8,Cc1cc(Br)ccc1NC(=O)CN(C)C(=O)CN1C(=O)NC2(CCCC2)C1=O,inactive
9,O=C(CCn1nnc2ccccc2c1=O)N[C@@H](Cc1c[nH]c2ccccc12)C(=O)O,inactive
10,Cc1ccc(C)c(OCC(=O)NNC(=O)C2CCC2)c1,inactive
11,COc1ccccc1NC(=O)C1=C(C)NC2=C(C(=O)CCC2)C1c1ccc(C)o1 (stereo not drawn),inactive
12,CCOC(=O)C1(Cc2cccc(OC)c2)CCCN(C(=O)CCSC)C1 (stereo not drawn),0.37 µM (active)
13,COc1ccc(NC(=S)Nc2ccccc2Cl)cn1,inactive
14,CN(CCC1CCOCC1)Cc1cn[nH]c1-c1ccc(-c2ccccc2)cc1,13.1 µM (active)
15,CS(=O)(=O)N(CC(=O)Nc1ccc(F)cc1)C1CCCCC1,inactive
16,Cc1cc(S(=O)(=O)NC2CCCC2)ccc1-n1cnnn1,inactive
17,Cc1cccc(NC(=O)C2CCCN(C(=O)Nc3ccc(F)cc3)C2)c1C (stereo not drawn),inactive
18,O=C(CCc1nc2sc3c(c2c(=O)[nH]1)CCCC3)NCC(=O)Nc1ccccc1Br,inactive
19,CCc1cccc(C)c1NS(=O)(=O)c1cc(Br)cnc1N,inactive
20,Cc1ccc(-c2csc(NC(=O)c3cnccn3)n2)cc1C,inactive
21,O=S(=O)(NC1CC1)c1ccc(F)c(F)c1,inactive
22,COc1cc(OC)c(N2CC(C(=O)Nc3cc(Cl)ccc3N3CCOCC3)CC2=O)cc1Cl (stereo not drawn),11.7 µM (active)
23,O=C(COC(=O)/C=C/c1cccs1)NC1CCCCC1,inactive
24,COc1ccc(Cl)cc1NC(=O)CN(C)C(=O)c1ccc2n[nH]nc2c1,inactive
25,COc1ccc(NC(=O)c2cc([N+](=O)[O-])ccc2NC(=O)CNC2CCCCC2C)c(OC)c1 (stereo not drawn),inactive
